CatG inh: human cathepsin G inhibitors, primary screen, biochemical, pooled compound mixtures, AMC fluorescence | purified enzyme, AMC-tetrapeptide fluorescence | inhibition, % at 5 µM (by protocol) | P08311 | 62,000 tested, 0.2% active | AID 581, 2007;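 active = inhibition above 20% in each of the two mixture wells holding the compound; inactive = inhibition of 20% or less in either well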;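 note: 0% = enzyme control without mixture and 100% = blank lacking enzyme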
FXIa inh mix: FXIa protease inhibitors in compound pools, primary screen, biochemical, 10-compound mixtures; Coagulation factor XI (Homo sapiens), P03951; purified FXIa, fluorogenic substrate, pooled mixtures; inhibition, % at 5 µM; 62,000 tested, 0.19% active; AID 680, 2007;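 note: each value is inhibition by a whole ten-compound pool holding the compound; 0% = enzyme with no mixture and 100% = wells lacking enzyme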
HePTP inhibitor: inhibitors of human HePTP phosphatase, primary screen, biochemical, absorbance, leukemia target | Tyrosine-protein phosphatase non-receptor type 7 (Homo sapiens), P35236 | recombinant HePTP phosphatase activity, OD absorbance | inhibition, % at 20 µM | 110,000 tested, 0.64% active | AID 521, 2006; in the data active = inhibition above about 50%;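 note: plate controls were vehicle for no effect and reference inhibitor for full effect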
C1s inh: complement C1s protease inhibitors, primary screen, biochemical, 10-compound mixtures. 62,000 tested, 0.16% active. mean inhibition % of two 10-compound mixtures (active compounds read high), % at 5 µM (by protocol). purified C1s, fluorogenic AMC substrate, pooled mixtures. Complement C1s subcomponent (Homo sapiens), P09871;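 active = inhibition above 20% in each of the two 10-compound mixture wells holding the compound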;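 note: 0% = enzyme wells lacking compound mixture and 100% = no-enzyme blank wells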
Target sequence (P09871 16-437 limits assumed): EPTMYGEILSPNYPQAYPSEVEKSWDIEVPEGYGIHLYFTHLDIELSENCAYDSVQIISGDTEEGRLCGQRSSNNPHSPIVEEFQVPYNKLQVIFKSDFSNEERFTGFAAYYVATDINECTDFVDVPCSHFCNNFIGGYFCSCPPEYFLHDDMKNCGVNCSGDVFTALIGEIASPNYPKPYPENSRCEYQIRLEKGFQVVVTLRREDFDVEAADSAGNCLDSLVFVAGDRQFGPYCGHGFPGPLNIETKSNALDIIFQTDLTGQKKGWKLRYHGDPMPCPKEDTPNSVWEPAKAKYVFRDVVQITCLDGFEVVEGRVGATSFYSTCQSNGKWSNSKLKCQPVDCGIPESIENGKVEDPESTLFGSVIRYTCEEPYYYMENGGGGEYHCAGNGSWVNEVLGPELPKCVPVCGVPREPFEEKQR
Target sequence (P09871 438-688 limits assumed): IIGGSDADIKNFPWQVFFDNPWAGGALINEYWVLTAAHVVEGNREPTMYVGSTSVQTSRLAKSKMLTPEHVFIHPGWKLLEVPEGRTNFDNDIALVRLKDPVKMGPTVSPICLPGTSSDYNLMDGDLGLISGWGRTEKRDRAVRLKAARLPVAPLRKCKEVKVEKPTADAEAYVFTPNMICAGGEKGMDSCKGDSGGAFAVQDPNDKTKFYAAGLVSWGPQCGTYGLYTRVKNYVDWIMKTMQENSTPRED
PLAP act: PLAP enzyme activators, biochemical, luminescence, HTS. 96,000 tested, 1.2% active. activation fold at 20 µM. purified PLAP enzyme, luminescent substrate read-out; active compounds read high; in the data active = activation fold above about 2
FXIIa mix inh: human factor XIIa inhibitors, primary screen, biochemical, pooled compound mixtures, fluorogenic substrate; purified FXIIa; inhibition, % at 5 µM; Coagulation factor XII (Homo sapiens), P00748; 62,000 tested, 0.2% active;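 note: 0% = enzyme without compound and 100% = no enzyme blank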
* marks the source's active call; other numbers are inactive results; nt = not tested or not shown. A selection: hits, their analogues and other compounds. The true share with any hit is near 1.4%. Cut-off read from the data, not from the text of the source, unless noted: active = inhibition above about 20% (passing the limit was not always enough); inactive = the rest.

SMILES	CatG inh	FXIa inh mix	HePTP inhibitor	C1s inh	PLAP act	FXIIa mix inh
CCOC(=O)CCCCC(=O)c1[nH]c(=O)[nH]c1CSc1nc(C)cc(C)n1	9	11	8	4	2*	8
CC1=NN(c2ccccc2)C(=O)C1C=C1C(=O)NC(=S)NC1=O (centres undefined)	nt	nt	54*	nt	nt	nt
O=C(Nc1ccc(Br)cc1C(=O)O)c1cccc(N2C(=O)c3ccccc3C2=O)c1	nt	nt	102*	nt	nt	nt
O=C1CC(C23CC4CC(CC(C4)C2)C3)=NN1c1ccccc1	nt	nt	6	nt	nt	nt
Fc1cccc2sc(Nc3nnc(-c4ccccc4)o3)nc12	-6	-5	7	-39	nt	8
CCCOc1cccc(C(=O)Nc2cc(C(=O)OC)cc(C(=O)OC)c2)c1	nt	nt	9	nt	nt	nt
Cc1ccsc1/C=C1\C(=O)NC(=O)N(c2ccc(Cl)cc2)C1=O	nt	nt	4	nt	nt	nt
O=C(CC1S/C(=N\N=C\c2cccs2)NC1=O)Nc1ccc(C(=O)O)cc1 (centres undefined)	nt	nt	90*	nt	nt	nt
COc1ccc(NC(=O)c2ccc(N(Cc3ccc(Cl)cc3)S(C)(=O)=O)cc2)c(OC)c1	nt	nt	-11	nt	nt	nt
Cc1cc(NC(=O)c2ccc(-c3ccc(Cl)cc3)o2)ccc1NC(=O)c1ccco1	nt	nt	61*	nt	nt	nt
CCOC(=O)Nc1ccc2c(c1)N(C(=O)NC)c1ccccc1CC2	nt	nt	6	nt	nt	nt
O=C(c1sc2ccccc2c1Cl)N1CCN(Cc2ccccc2)CC1	nt	nt	103*	nt	nt	nt
CCN(CC(=O)Nc1ccc2c(c1)OCO2)Cc1nc2ccccc2c(=O)[nH]1	11	5	10	15	nt	0
CCOC(=O)c1c(C)[nH]c(N=Nc2cccc(OC)c2)c1C	nt	nt	103*	nt	nt	nt
CC(=O)Nc1ccc2c(c1)C1C=CCC1C(C(=O)O)N2 (centres undefined)	nt	nt	80*	nt	nt	nt
Cc1ccc(C)n1-c1cc(C(=O)O)ccc1O	nt	nt	103*	nt	nt	nt
CC1(C)c2ssc(=S)c2-c2ccccc2N1C(=O)COc1nc2ccccc2s1	nt	nt	-10	nt	nt	nt
O=S(=O)(Nc1ccc2nc(-c3ccc(Br)o3)[nH]c2c1)c1ccccc1	5	-5	-6	-17	1	28*
S=C(NCCc1c[nH]c2ccccc12)Nc1ccc(Cl)cc1Cl	nt	nt	-16	nt	nt	nt
COc1ccc(/C=C2\SC(=O)N(CCC(=O)N3CCCCC3)C2=O)cc1OC	nt	nt	8	nt	nt	nt
O=C(O)COc1ccc(N2C(=O)c3ccc(C(=O)O)cc3C2=O)cc1	nt	nt	-6	nt	nt	nt
O=C(CNc1ccccc1)N/N=C/c1ccc([N+](=O)[O-])o1	nt	nt	nt	nt	0.8	nt
COc1ccc(C(=O)Nc2cc(Cl)ccc2Cl)cc1NC(=O)C(C)Oc1ccccc1 (centres undefined)	nt	nt	0	nt	nt	nt
CCc1nnc(NC(=O)c2ccc(S(=O)(=O)NCC(C)C)cc2)s1	9	1	14	11	1.2	-3
COC(=O)Cc1cc(=O)[nH]c(/N=C(\N)Nc2ccc(C)cc2)n1	nt	nt	nt	nt	2.1*	nt
SMILES	CatG inh	FXIa inh mix	HePTP inhibitor	C1s inh	PLAP act	FXIIa mix inh
O=C(N/N=C/c1ccc([N+](=O)[O-])o1)c1ccc(O)cc1	nt	nt	102*	nt	nt	nt
Cc1ccc2c(c1)C(=Cc1nc3ccccc3c(=O)n1-c1ccccc1[N+](=O)[O-])C(=O)N2	nt	nt	104*	nt	nt	nt
COc1cc(C)nc(NS(=O)(=O)c2ccccc2)n1	9	7	10	22*	0.8	3
CCC(C)NC(=O)CN(c1ccc2c(c1)OCO2)S(=O)(=O)c1c(C)n[nH]c1C (centres undefined)	9	-3	2	-2	2.2*	-18
CC(=O)c1cn(CC(=O)NCc2ccc3c(c2)OCO3)c2ccccc12	14	7	-1	64*	nt	2
N#CC1=C(N)Oc2n[nH]c(-c3ccccc3)c2C1c1ccncc1 (centres undefined)	7	-5	5	6	1.6	1
CCn1nc(C)c(Cc2c(C)nn(CC)c2C)c1C	nt	nt	104*	nt	nt	nt
O=C(Nc1ccc(-c2nc3ccccc3[nH]2)cc1)c1ccc(Cl)c(Cl)c1	nt	nt	101*	nt	nt	nt
O=C(Nc1ccc(Cc2ccncc2)cc1)C1CCC(N2C(=O)C3CC=CCC3C2=O)CC1 (centres undefined)	nt	nt	nt	nt	1.1	nt
CC(C)[C@H](N)c1nnc(SCC(=O)c2ccc(Cl)cc2)o1	nt	nt	nt	nt	0.9	nt
O=C(c1cccnc1)N1CCCc2ccccc21	-6	-2	1	-3	1	9
O=C(COC(=O)c1ccccc1)NCc1ccco1	-1	6	6	35	0.9	35*
CCN1C(=O)CC(N2CCC(Nc3ccc(OC)cc3)CC2)C1=O (centres undefined)	8	21*	10	13	1.3	2
COc1ccc(/C=C2/C(=O)NN(c3ccc(C)cc3)C2=O)cc1Br	nt	nt	-3	nt	nt	nt
Cc1cc(=O)[nH]c(SCC(=O)Nc2nc(-c3ccccc3)cs2)n1	0	6	4	1	1.2	-13
CCC1C(=O)N(c2nc(C)cc(C)n2)N=C1C (centres undefined)	nt	nt	nt	nt	1.2	nt
CC(=O)OCCCN1C(=O)c2ccccc2C1=O	nt	nt	-3	nt	nt	nt
CC(=O)c1sc(NC(=O)c2ccc3c(c2)OCO3)nc1C	nt	nt	103*	nt	nt	nt
O=C(NNC1=C(C(=O)C(F)(F)F)CCC1)c1ccc(Cl)cc1	nt	nt	nt	nt	1.2	nt
O=C(NC(NC(=S)Nc1ccc(Br)cc1)C(Cl)(Cl)Cl)c1ccccc1F (centres undefined)	nt	nt	103*	nt	nt	nt
Cc1ccc(C)n1-c1ccc(C(=O)O)c(O)c1	nt	nt	103*	nt	nt	nt
COc1ccc(OCCSc2n[nH]c(N)n2)cc1	nt	nt	nt	nt	2.6*	nt
CCOC(=O)c1cc(C#N)c(SCc2ccccc2)[nH]c1=O	nt	nt	8	nt	nt	nt
CCN(CC)CCCNC(=O)C1c2cc(OC)c(OC)cc2C(=O)N(C)C1c1cccs1 (centres undefined)	nt	nt	nt	nt	1.3	nt
CC(C)(C)C1CCc2c(sc(NC(=O)C3CC4CCC3C4)c2C(N)=O)C1 (centres undefined)	nt	nt	97*	nt	nt	nt
SMILES	CatG inh	FXIa inh mix	HePTP inhibitor	C1s inh	PLAP act	FXIIa mix inh
C=CCn1c(SCC(=O)NCC(=O)OCC)nnc1-c1cccc(OC)c1	-22	-30	5	-114	0.8	12
Cc1cccc(NC(=O)c2c(NC(=O)C(C)(C)C)sc3c2CCC3)c1	nt	nt	4	nt	nt	nt
CCn1c(SCC(=O)Nc2cc(C)on2)nnc1-c1ccc(S(=O)(=O)N2CCN(C)CC2)cc1	nt	nt	nt	nt	2*	nt
Oc1[nH]c2ccc(F)cc2c1N=Nc1ccccn1	nt	nt	10	nt	nt	nt
Cc1ccc(C23CC4CC(CC(NC(=O)NC(C)(C)CO)(C4)C2)C3)cc1	nt	nt	nt	nt	2.3*	nt
CCOc1ccc(NC(=O)c2cc(OCC)c(OCC)c(OCC)c2)c([N+](=O)[O-])c1	nt	nt	54*	nt	nt	nt
O=C1NC(=S)NC(=O)C1=Cc1cc(Cl)c(OCc2ccc(C(=O)O)cc2)c(Cl)c1	nt	nt	104*	nt	nt	nt
